# The source made the active and inactive calls. Cut-off read from the data, not from the text of the source, unless noted: active = inhibition above about 80%; inactive = the rest.
# Experiments:
# [1] = LFS_MB_P medulloblastoma growth inhibition, cell-based, chromothripsis tumors, cisplatin or BGB combos (AID 1671449); conditions: LFS_MB_P medulloblastoma cells;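 note: cells exposed for 96 hours; 0% = vehicle DMSO and 100% = killing by high DMSO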
# [2] = HDN33 neuroblastoma growth inhibition, cell-based, chromothripsis tumors, cisplatin or BGB combos (AID 1671450); conditions: HDN33 neuroblastoma cells, stronger effect = higher value;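 note: cells exposed to compound for four days; 0% = vehicle DMSO and 100% = cell killing by high DMSO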
# [3] = ICB984 medulloblastoma cell growth inhibition, synergistic combos for chromothripsis tumors, cisplatin or BGB combos (AID 1671451; call rule not given here;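 note: cells exposed for 96 hours before readout; 0% = vehicle DMSO and 100% = killing by high DMSO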); conditions: ICB984 medulloblastoma cells, drug combinations, stronger effect = higher value
# [4] = LFS_MB_1R medulloblastoma cell growth inhibition, synergistic combos for chromothripsis tumors, cisplatin or BGB combos (AID 1671452); conditions: LFS_MB_1R medulloblastoma cells, stronger effect = higher value;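 note: cells exposed for 96 hours before readout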
# [5] = HTB85 osteosarcoma cell growth inhibition, synergistic combos for chromothripsis tumors, BGB or cisplatin IC20 combos (AID 1671453); conditions: HTB85 osteosarcoma cells, drug combinations, stronger effect = higher value;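 note: cells exposed for 96 hours before readout; 0% = vehicle DMSO and 100% = high DMSO killing control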
# [6] = CRL2098 osteosarcoma cell growth inhibition, synergistic combos for chromothripsis tumors, BGB or cisplatin IC20 combos (AID 1671454); conditions: CRL2098 osteosarcoma cells, drug combinations, stronger effect = higher value;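 note: cells exposed for 96 h before readout; 0% = vehicle DMSO and 100% = killing by high DMSO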
# [7] = HD-MB03 medulloblastoma cell growth inhibition, synergistic combos for chromothripsis tumors, BGB or cisplatin IC20 combos (AID 1671455; in the data active = inhibition above about 83%;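 note: 0% = vehicle DMSO and 100% = high DMSO as cytotoxic control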); conditions: HD-MB03 medulloblastoma cells, stronger effect = higher value
# [8] = UWB1.289 ovarian carcinoma cell growth inhibition, synergistic combos for chromothripsis tumors, BGB or cisplatin combos (AID 1671456); conditions: UWB1.289 ovarian carcinoma cells, stronger effect = higher value;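 note: cells exposed to compound for four days; 0% = vehicle DMSO and 100% = killing by high DMSO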
# [9] = LFS_MB_2R medulloblastoma cell growth inhibition, synergistic combos for chromothripsis tumors, cisplatin combos (AID 1671457); conditions: LFS_MB_2R medulloblastoma cells, stronger effect = higher value;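 note: cells exposed to compound for four days before readout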
# [10] = MDA-MB-436 breast carcinoma cell growth inhibition, synergistic combos for chromothripsis tumors, BGB or cisplatin combos (AID 1671458; call rule not given here;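 note: cells exposed for 96 hours; 0% = vehicle DMSO and 100% = killing by high DMSO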); conditions: MDA-MB-436 breast carcinoma growth inhibition, drug combinations, stronger effect = higher value
# [11] = UWB1.289_BRCA1 ovarian cancer growth, cell-based, BGB or cisplatin combinations (AID 1671459); conditions: UWB1.289 BRCA1 ovarian carcinoma, drug combinations, stronger effect = higher value
# [12] = human astrocyte viability loss, single and combined drugs, cytotoxicity control for chromothriptic childhood tumor combination screen, cell-based, BGB or cisplatin IC20 combos (AID 1671460); conditions: Human astrocytes, drug combinations, stronger effect = higher value;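 note: cells exposed to compounds for 96 hours before viability readout; 0% = vehicle and 100% = killing control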
# [13] = growth inhibition of BT084 medulloblastoma cells, cell-based, ICGC_MB145, cisplatin and BGB IC40 combos (AID 1671461); conditions: drug combinations, stronger effect = higher value;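 note: cells exposed to drugs for 96 hours; 0% = vehicle DMSO and 100% = high DMSO full killing control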
# [14] = growth inhibition of RCMB18 medulloblastoma cells, cell-based, cisplatin and BGB IC40 combos (AID 1671462); conditions: stronger effect = higher value;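 note: cells exposed to compound for four days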
# [15] = growth inhibition of CRL1545 osteosarcoma cells, cell-based, cisplatin and BGB IC20 combos (AID 1671464); conditions: stronger effect = higher value;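 note: cells exposed to compound for 96 hours before readout; 0% = vehicle DMSO and 100% = high DMSO killing control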
# [16] = measured here: combination with BGB IC40, at 0.05 µM
# [17] = measured here: with BGB IC20 combination, at 0.5 µM
# [18] = measured here: with cisplatin IC20 combination, at 0.5 µM
# [19] = measured here: combination with cisplatin, at 0.5 µM
# [20] = measured here: combination with cisplatin, at 5 µM
compound,measurement,setting,value
CC(=O)C1(O)Cc2c(O)c3c(c(O)c2C(OC2CC(N)C(O)C(C)O2)C1)C(=O)c1ccccc1C3=O (stereo not drawn),inhibition,"[1]; at 0.5 µM, stronger effect = higher value",-11.2% (inactive)
same,inhibition,"[1]; measured here: combination with BGB IC20, at 0.005 µM",-29.5%
same,inhibition,"[1]; measured here: combination with BGB IC40, at 0.005 µM",-38.8%
same,inhibition,[1]; [16],-19.5%
same,inhibition,"[1]; measured here: combination with cisplatin, at 0.5 µM, stronger effect = higher value",-31.3%
same,inhibition,"[1]; measured here: combination with cisplatin, at 5 µM, stronger effect = higher value",125%
same,inhibition,"[2]; BGB combo, at 5 µM",99.7%
same,inhibition,[2]; at 0.5 µM,98.4% (active)
same,inhibition,"[2]; cisplatin combo, at 5 µM",99.9%
same,inhibition,[2]; [17],97.4%
same,inhibition,[2]; [18],98.5%
same,inhibition,"[2]; single agent, at 5 µM",99.9%
same,inhibition,"[3]; BGB IC20 combo, at 0.005 µM",97.5%
same,inhibition,"[3]; BGB IC40 combo, at 0.005 µM",95.4%
same,inhibition,"[3]; BGB IC40 combo, at 0.05 µM",100%
same,inhibition,[3]; at 0.5 µM,-42.9% (inactive)
same,inhibition,"[3]; cisplatin combo, at 0.05 µM",100%
same,inhibition,"[3]; cisplatin combo, at 0.5 µM",-43%
same,inhibition,"[3]; cisplatin combo, at 5 µM",-1.78%
same,inhibition,"[3]; measured here: 5 uM single agent, at 5 µM",-14.9%
same,inhibition,[4]; at 0.5 µM,102% (active)
same,inhibition,[4]; [16],73.8%
same,inhibition,[4]; [19],103%
same,inhibition,[4]; [20],106%
same,inhibition,[5]; at 0.5 µM,99.6% (active)
same,inhibition,"[5]; measured here: with BGB IC20, at 0.5 µM",99.4%
same,inhibition,"[5]; measured here: with BGB IC20, at 5 µM",99.7%
same,inhibition,"[5]; measured here: with cisplatin IC20, at 0.5 µM",99.8%
same,inhibition,"[5]; measured here: with cisplatin IC20, at 5 µM",99.8%
same,inhibition,"[5]; single agent, at 5 µM",99.9%
same,inhibition,[6]; at 0.5 µM,98.6% (active)
same,inhibition,"[6]; measured here: combination with BGB at IC20, at 0.5 µM",98%
same,inhibition,"[6]; measured here: combination with cisplatin at IC20, at 0.5 µM",98.6%
same,inhibition,[7]; at 0.5 µM,94.5% (active)
same,inhibition,"[7]; measured here: combo with BGB at IC20, at 0.5 µM",89.5%
same,inhibition,"[7]; measured here: combo with cisplatin at IC20, at 0.5 µM",99.8%
same,inhibition,[8]; at 0.5 µM,83.1% (active)
same,inhibition,"[8]; measured here: inhibition with BGB combination, at 0.05 µM",40.5%
same,inhibition,"[8]; measured here: inhibition with cisplatin combination, at 0.05 µM",51.2%
same,inhibition,[9]; at 0.5 µM,75.6% (inactive)
same,inhibition,[9]; [19],88%
same,inhibition,[9]; [20],102%
same,inhibition,[10]; at 0.5 µM,76.4% (inactive)
same,inhibition,"[10]; measured here: BGB combination, at 0.5 µM",65.8%
same,inhibition,"[10]; measured here: BGB combination, at 5 µM",72.7%
same,inhibition,"[10]; measured here: cisplatin combination, at 0.5 µM",82.9%
same,inhibition,"[10]; measured here: cisplatin combination, at 5 µM",92.7%
same,inhibition,"[11]; BGB combination, concentration series, at 5 µM",101%
same,inhibition,[11]; at 0.5 µM,89% (active)
same,inhibition,"[11]; cisplatin combination, concentration series, at 5 µM",97.8%
same,inhibition,[12]; at 0.5 µM,89.9% (active)
same,inhibition,"[12]; measured here: combo with BGB IC20, at 0.5 µM",84%
same,inhibition,"[12]; measured here: combo with cisplatin IC20, at 0.5 µM",91.6%
same,inhibition,[13]; at 0.5 µM,13.8% (inactive)
same,inhibition,"[13]; cisplatin combination, at 0.5 µM",-40.7%
same,inhibition,"[13]; cisplatin combination, at 5 µM",77.4%
same,inhibition,"[13]; measured here: BGB IC40 combination 0.05 uM, at 0.05 µM",-4.42%
same,inhibition,"[13]; single agent, at 5 µM",81.6%
same,inhibition,[14]; at 0.5 µM,75.2% (inactive)
same,inhibition,"[14]; cisplatin combo, at 5 µM",89.9%
same,inhibition,"[14]; measured here: BGB IC40 combination, at 0.05 µM",34.7%
same,inhibition,[14]; [19],76.4%
same,inhibition,"[14]; single agent, at 5 µM",94.4%
same,inhibition,[15]; at 0.5 µM,99.1% (active)
same,inhibition,[15]; [17],98.7%
same,inhibition,[15]; [18],99.3%
same,inhibition,"[15]; single agent, at 0.05 µM",99.4%
same,inhibition,"[15]; single agent, at 5 µM",99.9%

# Reference: PubChem BioAssay
